Compounds with a hit are over-represented: about 2.2% of the library has one in this group of screens.
CHO-K1 Ca antag – M1 antagonist counterscreen hit in parental CHO-K1 cells | 360,000 tested, 0.6% active | ATP-induced calcium, Fluo-8 fluorescence | inhibition, % at 3 µM | AID 602250;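 active means inhibition above a per-plate cutoff, the plate's mean sample inhibition plus 3 SD, cut at about 24% in these data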
NTR1 ag – agonists of human NTR1, primary screen, imaging, U2OS cells, beta-arrestin-GFP, high content | Neurotensin receptor type 1 (Homo sapiens), P30989 | NTR1-U2OS beta-arrestin-GFP spot imaging, agonist mode | activation, % at 20 µM | 330,000 tested, 0.17% active | AID 493036, 2011;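 active means activation at or above 40% of the spot to cytoplasm intensity ratio, with at least 20 cells analyzed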
M1 ag parental – counter-screen for M1 agonists: effect in parental CHO-K1 cells; AID 602248, 2012; Fluo-8 calcium fluorescence; scaled to maximal ATP response, vehicle zero; activation, % at 3 µM; 360,000 tested, 0.48% active; in the data active means activation above about 15%;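 further: untransfected CHO-K1 host cells lacking M1 receptor as counterscreen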
ANO1 activ – TMEM16A chloride channel activators or potentiators, primary screen, cell-based, HTS; Anoctamin-1 (Mus musculus), Q8BHY3; 340,000 tested, 0.3% active; HEK293 TMEM16A/YFP-H148Q/I152L, iodide quench fluorescence; hits give low values; B-score at 10 µM;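 active means fluorescence-ratio B-score plate-corrected deviation score at least 3 library SD below zero, with starting fluorescence score within 5 deviations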;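 further: channel opened by trigger with iodide after compound preincubation; score built on the fluorescence ratio of max minus min over baseline; more negative score means more quench and so TMEM16A activation or potentiation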
CHO-K1 Ca PAM – nonselective calcium activators in parental CHO-K1 cells, primary screen, counter-screen for M1 PAM project, cell-based, Fluo-8 calcium fluorescence, full deck, 1536-well | ATP EC20; 0% at ATP EC20, 100% at ATP max | activation, % at 3 µM | 360,000 tested, 0.02% active | AID 602247, 2012;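 active means activation above the run cutoff, the mean activation of all test compounds plus 3 SD, cut at about 40% in these data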;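 further: peak over basal fluorescence ratio in a 140 s read after ATP addition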
TMEM16A inh – TMEM16A chloride channel inhibitors, primary screen, cell-based, HTS; 310,000 tested, 1.2% active; AID 588511, 2011; normalized B-score (activity score, 25-100; higher = stronger inhibition) at 10 µM; HEK293 TMEM16A/YFP iodide influx fluorescence, ionomycin; Anoctamin-1 (Mus musculus), Q8BHY3;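 active means ratio plate-corrected score three or more library SD toward inhibition, starting fluorescence score within five deviations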;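 further: score derived from kinetic fluorescence span divided by baseline fluorescence per well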
TMEM16A reconf – TMEM16A chloride channel inhibitors, confirmation, cell-based, re-confirmation; shares compounds with TMEM16A inh; HEK293 TMEM16A/YFP-H148Q, iodide quench fluorescence; ionomycin added to raise cell calcium; inhibition, % at 10 µM; 2,300 tested, 39% active; AID 652189, 2013;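 active means mean duplicate percent inhibition, scaled so buffer wells are 0 and the reference blocker 100, over three buffer SD above buffer mean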
TMEM16A Ca cntr – calcium mobilization in TMEM16A/YFP HEK293 cells, confirmation, counter-screen for TMEM16A inhibitor project. shares compounds with TMEM16A inh. Fluo4 calcium mobilization. calcium response (% of ionomycin), % at 10 µM. 2,300 tested, 2% active. AID 652231, 2013;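 active means duplicate-averaged calcium signal over 20% of the ionomycin maximum, relative to buffer baseline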;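 further: each well's signal is peak minus trough fluorescence divided by its pre-addition baseline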
Parental YFP cnt – iodide YFP quench changes in parental YFP-HEK293, counter-screen for TMEM16A inhibitor project, cell-based | AID 652233, 2013 | 2,300 tested, under 10 active | YFP ratio F(max-min)/F0 at 10 µM | ionomycin | shares compounds with TMEM16A inh;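 active means yellow fluorescent protein signal ratio exceeding the buffer control mean by over 5 SD of those controls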;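 further: ratio is mean of duplicate wells from kinetic YFP trace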
ClC-1 inh – ClC-1 chloride channel inhibition, selectivity assay for TMEM16A inhibitor project, cell-based, voltage-dependent ClC-1; shares compounds with TMEM16A inh; CHO ClC-1-YFP, iodide influx fluorescence quench; iodide control reads 0, buffer control 100; ratio percent, % at 10 µM; 2,300 tested, under 10 active; AID 652236, 2013;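 active means duplicate-mean ratio percent above the mean of iodide-only control wells, which defines zero, plus 5 of their SD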;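 further: higher percent means stronger block of ClC-1 iodide influx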
Target sequence (P35524 whole entry, looked up): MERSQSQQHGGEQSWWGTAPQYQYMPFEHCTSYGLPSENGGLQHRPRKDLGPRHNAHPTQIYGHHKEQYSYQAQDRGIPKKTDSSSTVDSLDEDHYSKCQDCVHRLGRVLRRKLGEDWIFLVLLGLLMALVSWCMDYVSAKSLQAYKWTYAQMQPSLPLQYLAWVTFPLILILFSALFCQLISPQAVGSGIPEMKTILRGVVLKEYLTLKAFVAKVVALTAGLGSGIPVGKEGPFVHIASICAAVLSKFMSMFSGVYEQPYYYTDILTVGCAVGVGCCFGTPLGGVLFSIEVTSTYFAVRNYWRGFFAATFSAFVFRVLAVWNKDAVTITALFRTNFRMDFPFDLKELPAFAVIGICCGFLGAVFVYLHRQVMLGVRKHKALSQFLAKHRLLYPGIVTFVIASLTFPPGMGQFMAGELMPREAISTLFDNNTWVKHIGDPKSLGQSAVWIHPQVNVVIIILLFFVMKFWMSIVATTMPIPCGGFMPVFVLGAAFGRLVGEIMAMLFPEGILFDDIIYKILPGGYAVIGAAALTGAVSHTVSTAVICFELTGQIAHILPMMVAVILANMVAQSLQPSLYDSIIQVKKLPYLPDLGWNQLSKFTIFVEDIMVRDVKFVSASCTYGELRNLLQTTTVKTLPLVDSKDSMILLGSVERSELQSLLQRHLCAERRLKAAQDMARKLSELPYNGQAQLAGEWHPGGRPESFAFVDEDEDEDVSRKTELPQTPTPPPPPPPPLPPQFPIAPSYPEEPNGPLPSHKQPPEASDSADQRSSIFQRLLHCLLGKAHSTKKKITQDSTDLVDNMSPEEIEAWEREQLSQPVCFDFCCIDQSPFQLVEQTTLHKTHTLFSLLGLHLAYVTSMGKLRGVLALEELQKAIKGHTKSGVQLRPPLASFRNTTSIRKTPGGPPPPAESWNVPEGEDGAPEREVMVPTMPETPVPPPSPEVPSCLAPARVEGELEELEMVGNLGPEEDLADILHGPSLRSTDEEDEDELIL
Of the large screens only hits and unclear results are named; the others gave an inactive call (follow-up assays come after a bar, where shown).

Cn1c(=O)c2nc(NCc3ccccc3)sc2n(C)c1=O	none (no result: NTR1 ag, TMEM16A inh)
O=C(Nc1ccc(Cl)cc1)Nc1ccc(N2CCOCC2)cc1	none
Cc1cccc(CN2CCc3c([nH]c4ccccc34)C2)c1	none
COc1ccc(Br)cc1C(=O)Nc1ccccc1N1CCCC1	TMEM16A inh 100 | TMEM16A reconf 24.5% | TMEM16A Ca cntr inactive | Parental YFP cnt inactive | ClC-1 inh inactive
CCN(C(=O)COC(=O)c1ccccc1Cc1ccccc1)C1CCS(=O)(=O)C1 (stereo not given)	none
CC(=O)c1c(O)cc(O)c(C(C)=O)c1O	TMEM16A inh 100 | TMEM16A reconf 31.0% | TMEM16A Ca cntr inactive | Parental YFP cnt inactive | ClC-1 inh inactive
O=C(Nc1ccncc1)c1ccc(Cl)c(S(=O)(=O)N2CCc3ccccc32)c1	TMEM16A inh 25 | TMEM16A reconf 31.5% | TMEM16A Ca cntr inactive | Parental YFP cnt inactive | ClC-1 inh inactive
Cc1nn(Cc2ccc(C(=O)Nc3nc4c(C)cccc4s3)o2)c(C)c1Br	TMEM16A inh 100 | TMEM16A reconf inactive | TMEM16A Ca cntr inactive | Parental YFP cnt inactive | ClC-1 inh inactive
O=S(=O)(Nc1ccc(Cl)cc1)c1ccc2c(c1)CCO2	TMEM16A inh 25 | TMEM16A reconf inactive | TMEM16A Ca cntr inactive | Parental YFP cnt inactive | ClC-1 inh inactive
CCN(C(=O)COC(=O)c1ccccc1Nc1cccc(C)c1C)C1CCS(=O)(=O)C1 (stereo not given)	TMEM16A inh 100 | TMEM16A reconf inactive | TMEM16A Ca cntr inactive | Parental YFP cnt inactive | ClC-1 inh inactive
Cn1cc(-c2coc3c(C(=O)NCc4ccco4)cccc23)cn1	none (no result: NTR1 ag, ANO1 activ, TMEM16A inh)
CCOC(=O)N(C)c1c(CC)nc2c(OCc3ccc(F)cc3)cccn12	none (no result: NTR1 ag, ANO1 activ, TMEM16A inh)
O=C(Nc1ccsc1C(=O)O)c1cccc(Oc2ccccc2)c1	TMEM16A inh 100 | TMEM16A reconf 52% | TMEM16A Ca cntr inactive | Parental YFP cnt inactive | ClC-1 inh inactive
CC(=O)Nc1ccc(S(=O)(=O)N2CCN(CCCOc3ccccc3Cl)CC2)cc1	TMEM16A inh 25 | TMEM16A reconf inactive | TMEM16A Ca cntr inactive | Parental YFP cnt inactive | ClC-1 inh inactive
CN(Cc1ccccc1)C(=O)[C@@H]1CCCN1C(=O)[C@@H]1CCCN1C(=O)c1cccc2ccccc12	none (no result: NTR1 ag, ANO1 activ, TMEM16A inh)
CCSC(=S)c1c(C)[nH]n(-c2ccccc2)c1=O	TMEM16A inh 100 | TMEM16A reconf 29% | TMEM16A Ca cntr inactive | Parental YFP cnt inactive | ClC-1 inh inactive
NC(=O)NOCc1ccc(Cl)cc1Cl	none
CCNC(=O)C1CCCN(Cc2cc(-c3ccccc3)on2)CC1 (stereo not given)	none (no result: NTR1 ag, ANO1 activ, TMEM16A inh)
CCN(CC)S(=O)(=O)c1cccc(NC(=O)COc2ccc(Cl)cc2Br)c1	TMEM16A inh 25 | TMEM16A reconf inactive | TMEM16A Ca cntr inactive | Parental YFP cnt inactive | ClC-1 inh inactive
C/C(=N\NC(=S)NCCc1ccccc1)c1ccc(O)cc1O	TMEM16A inh 25 | TMEM16A reconf 23.0% | TMEM16A Ca cntr inactive | Parental YFP cnt inactive | ClC-1 inh inactive
O=C(NCc1ccc(Cl)c(Cl)c1)c1cc(C2CCCCN2C(=O)c2cccs2)on1 (stereo not given)	none (no result: NTR1 ag, ANO1 activ, TMEM16A inh)
C/C(=N/NC(=O)CNC(=O)c1ccccc1F)c1ccc2c(c1)CCCC2	none
CC(C)Cc1csc(NC(=O)c2ccccc2Cl)c1C(=O)O	none
CCOC(=O)CSc1nc2c(sc(=S)n2-c2ccc(OCC)cc2)c(=O)[nH]1	none
CCN(C(=O)CN(C1=NC2CS(=O)(=O)CC2S1)c1ccc(OC)cc1)c1cccc(C)c1 (stereo not given)	none (no result: NTR1 ag, ANO1 activ, TMEM16A inh)
CCC(C)(C(=O)NC1CCCCC1)N(Cc1cccs1)C(=O)Cc1cccs1 (stereo not given)	none
Cc1ccnc(NC(=O)COc2ccc3oc4c(c3c2)CCCC4)c1	TMEM16A inh 100 | TMEM16A reconf inactive | TMEM16A Ca cntr inactive | Parental YFP cnt inactive | ClC-1 inh inactive
CCOC(=O)c1c(CSc2ccccc2)oc2ccc(O)cc12	none
CCn1c(SCC(=O)NC2CCCC2)nc2c(c1=O)SCC2	none (no result: NTR1 ag, ANO1 activ, TMEM16A inh)
Cc1ccc(-n2c(C)cc(C(=O)COC(=O)C3=NNC(=O)CC3)c2C)cc1	none
CCOC(=O)C1=C(C)NC(C)=C(C(=O)OCC)C1/C=C/c1ccccc1OC	none
COC(=O)c1sccc1S(=O)(=O)Nc1ccc(Cl)cc1	none
COc1ccc(S(=O)(=O)N(C)C[C@H]2Oc3c(cccc3N(C)C)C(=O)N([C@H](C)CO)C[C@@H]2C)cc1	none (no result: TMEM16A inh)
CCCSc1nc(C)cc(C)c1S(=O)(=O)c1ccccc1C	TMEM16A inh 100 | TMEM16A reconf inactive | TMEM16A Ca cntr inactive | Parental YFP cnt inactive | ClC-1 inh inactive
COC(=O)C1CC2=C(CCCC2=O)N(Cc2ccccc2)C1=O (stereo not given)	none (no result: NTR1 ag, ANO1 activ, TMEM16A inh)
O=C(CSc1nc2ncc(Br)cc2[nH]1)Nc1ccccc1-c1ccccc1	TMEM16A inh 100 | TMEM16A reconf inactive | TMEM16A Ca cntr inactive | Parental YFP cnt inactive | ClC-1 inh inactive
CC1(C(=O)NS(=O)(=O)c2ccc(F)cc2F)CCN1C(=O)CCc1ccc(Cl)cc1Cl (stereo not given)	none (no result: NTR1 ag, ANO1 activ, TMEM16A inh)
Cc1cc(OCC(=O)Nc2ccncc2)ccc1Br	TMEM16A inh 100 | TMEM16A reconf inactive | TMEM16A Ca cntr inactive | Parental YFP cnt inactive | ClC-1 inh inactive

Compound activity as filed in PubChem.
